From PubChem BioAssay (NCATS)
Records with an inconclusive call do not appear. Entries that show only a call come without a potency. Active and inactive are the calls of the source. Calls come from the whole dose curve; as a rule, active = well fitted inhibition curve with a large enough effect; inconclusive = small, poorly fitted or top-dose-only effect; inactive = flat fitted curve, though single readings scatter.

target: Ubiquitin carboxyl-terminal hydrolase 1 (Homo sapiens) (UniProt O94782); test: Inhibitors of USP1/UAF1: Pilot qHTS (AID 504865); conditions: purified USP1/UAF1, Ub-rhodamine cleavage fluorescence; series mostly up to 114 µM; note: nearly all actives have a fitted effect of over 35% in size
Excerpt: Deubiquitinating enzymes (DUBs) are a class of enzymes that can cleave isopeptide bond formed between the C-terminal carboxylate of ubiquitin and a lysine side-chain amino group on the target protein. Among them, ubiquitin specific proteases (USPs) constitute the largest DUB family. Human USPs are emerging as promising targets for pharmacological intervention because of their connection to a number of human diseases, including prostate, colon and breast cancer (1, 2), pediatric acute lymphoblastic leukemia (3), and familial cylindromatosis (4). The advantage of inhibiting USPs lies in the potential specificity of therapeutic intervention that can lead to better efficacy and reduce nonspecific side effects.
In a collaboration between the University of Delaware and the NIH Chemical Genomics Center, a high-throughput screen assay was developed to screen for USP1/UAF1 inhibitors. This miniaturized assay has a fluorescent read-out and is used to screen the NIH Molecular Libraries Small Molecule Repository (MLSMR) in order to identify a small molecule that inhibits USP1.
NIH Chemical Genomics Center [NCGC]
NIH Molecular Libraries Probe Centers Network [MLPCN]
Assay Submitter (PI): Zhihao Zhuang, University of Delaware
1. Priolo, C., et al. (2006) The isopeptidase USP2a protects human prostate cancer from apoptosis. Cancer Res 66, 8625-8632
2. Popov, N., et al. (2007) The ubiquitin-specific protease USP28 is required for MYC stability. Nat Cell Biol 9, 765-774
3. De Pitta, C., et al. (2005) A leukemia-enriched cDNA microarray platform identifies new transcripts with relevance to the biology of pediatric acute lymphoblastic leukemia. Haematologica 90, 890-898
4. Kovalenko, A., et al. (2003) The tumour suppressor CYLD negatively regulates NF-kappaB signalling by deubiquitination. Nature 424, 801-805
3 microliters of reagents (buffer in columns 3 and 4 as negative control and 1nM USP1/UAF1 complex in columns 1, 2, and 5-48) are dispensed into Greiner black solid bottom 1536-well assay plates. Compounds are then transferred via Kalypsys pin tool equipped with 1536-pin array (10nl slotted pins, V&P Scientific, San Diego, CA). Following an incubation step of 15 min at room temperature, 1ul of Ub-Rho substrate (150nM final concentration) is added to initiate the reaction. The plates are immediately centrifuged at 1000 rpm for 15 seconds, and subsequently transferred to a ViewLux high-throughput CCD imager (PerkinElmer) wherein kinetic measurements of fluorescence are acquired using 480 nm excitation/540 nm emission filter set (6 reads every 60 seconds, see Table 1). All reagents are diluted in an assay buffer consisting of 50mM HEPES (pH 7.8), 0.5mM EDTA, 0.1 mg/ml BSA, 1mM TCEP, and 0.01% Tween-20.
Potency is the fitted concentration of half-maximal effect.

Ubiquitin carboxyl-terminal hydrolase 1 (Homo sapiens), sequence (O94782 whole entry, looked up): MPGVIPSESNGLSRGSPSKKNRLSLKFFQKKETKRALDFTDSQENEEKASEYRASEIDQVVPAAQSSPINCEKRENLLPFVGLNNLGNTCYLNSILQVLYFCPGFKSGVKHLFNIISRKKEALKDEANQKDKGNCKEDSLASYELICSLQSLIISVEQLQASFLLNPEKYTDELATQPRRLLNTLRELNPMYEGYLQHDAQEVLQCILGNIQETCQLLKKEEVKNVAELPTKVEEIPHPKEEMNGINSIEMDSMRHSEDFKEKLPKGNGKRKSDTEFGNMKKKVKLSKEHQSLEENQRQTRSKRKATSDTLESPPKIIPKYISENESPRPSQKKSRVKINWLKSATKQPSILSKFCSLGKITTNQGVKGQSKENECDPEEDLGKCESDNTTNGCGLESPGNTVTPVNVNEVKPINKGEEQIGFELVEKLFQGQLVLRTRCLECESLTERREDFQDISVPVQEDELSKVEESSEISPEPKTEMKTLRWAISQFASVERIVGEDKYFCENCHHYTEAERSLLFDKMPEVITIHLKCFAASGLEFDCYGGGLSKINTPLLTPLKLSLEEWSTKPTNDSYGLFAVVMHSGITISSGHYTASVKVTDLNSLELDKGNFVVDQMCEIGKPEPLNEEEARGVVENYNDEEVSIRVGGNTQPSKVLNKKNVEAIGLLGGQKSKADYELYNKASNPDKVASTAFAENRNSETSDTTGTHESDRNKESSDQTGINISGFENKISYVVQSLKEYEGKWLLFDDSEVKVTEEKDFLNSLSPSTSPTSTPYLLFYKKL

Row | SMILES | Potency
1 | CNCCc1c[nH]c2ccc(O)cc12 | inactive
2 | CC(=O)[O][Hg][c]1ccccc1 | 50.1 µM (active)
3 | CS(=N)(=O)CC[C@H](N)C(=O)O (stereo not given in full) | inactive
4 | COC(=O)c1cncn1C(C)c1ccccc1 (stereo not given) | inactive
5 | CC(Cc1ccc(O)cc1)NCC(O)c1cc(O)cc(O)c1 (stereo not given) | inactive
6 | O=C(N[C@H]1CN2CCC1CC2)c1ccc(Cl)cc1 | inactive
7 | NC(CCP(=O)(O)O)C(=O)O (stereo not given) | inactive
8 | CC(=O)OCC1=C(C(=O)O)N2C(=O)[C@@H](N)[C@@H]2SC1 | inactive
9 | O=C1CCCN1CC#CCN1CCCC1 | inactive
10 | CCCN1CCC[C@H](c2cccc(O)c2)C1 | inactive
11 | O=C(O)COc1ccccc1 | inactive
12 | CCC(=O)OC1CCC2C3CCC4=CC(=O)CC[C@@]4(C)C3CC[C@]12C (stereo not given in full) | inactive
13 | NC(N)=NOCCC(N)C(=O)O (stereo not given) | inactive
14 | O=C(O)CC[N+](=O)[O-] | inactive
15 | NC(CP(=O)(O)O)C(=O)O (stereo not given) | inactive
16 | Clc1cnc(Oc2ccc(Oc3ncc(Cl)cc3Cl)cc2)c(Cl)c1 | inactive
17 | C[N+](C)(C)CC(=O)O | inactive
18 | O=C(O)Cc1cnc[nH]1 | inactive
19 | Cc1cc(O)ccc1Cl | inactive
20 | CN(C)[C@@H]1C(=O)C(C(N)=O)=C(O)[C@@]2(O)C(=O)C3=C(O)c4c(O)cccc4[C@@](C)(O)[C@H]3[C@H](O)[C@@H]12 | inactive

Row | SMILES | Potency
21 | O=C1C(I)=CC(=C(c2cc(I)c(O)c(I)c2)c2ccccc2C(=O)O)C=C1I | 25.1 µM (active)
22 | CCCN(CCC)[C@@H]1CCc2ccc(O)cc2C1 | inactive
23 | c1ccc(CCCN2CCN(CCOC(c3ccccc3)c3ccccc3)CC2)cc1 | inactive
24 | CC1=NN=C(c2ccc(N)cc2)c2cc3c(cc2C1)OCO3 | inactive
25 | S=C(NC1CCCCC1)N1CCC(c2cnc[nH]2)CC1 | inactive
26 | NC(=O)CN1CC(O)CC1=O (stereo not given) | inactive
27 | CCCCc1ccc(C(=O)O)nc1 | inactive
28 | C1CCC(NC2CCCCC2)CC1 | inactive
29 | Cn1cnc(CCN)c1 | inactive
30 | CCOC(=O)c1cncn1[C@H](C)c1ccccc1 | inactive
31 | CC[C@@H](C(N)=O)N1CCCC1=O | inactive
32 | CC(C)Oc1cccnc1N(C)C1CCN(Cc2ccccc2)CC1 | inactive
33 | Cc1ccc(Cl)c(O)c1 | inactive
34 | C[C@]12N[C@H](Cc3ccccc31)c1ccccc12 | inactive
35 | NC1=NC(=O)N2CC12 (stereo not given) | inactive
36 | NCCc1c[nH]c2ccccc12 | inactive
37 | O=C(O)CCCOc1ccc(Cl)cc1Cl | inactive
38 | NCc1cc(=O)[nH]o1 | inactive
39 | CC[C@@]1(O)C(=O)OCc2c1cc1n(c2=O)Cc2cc3ccccc3nc2-1 | inactive
40 | CN1C2CCC1CC(OC(=O)c1cc(Cl)cc(Cl)c1)C2 (stereo not given) | inactive
